Experiment [1] has as its system Wnt5a (protein binding on small-molecule microarray). As to the kind of experiment: small molecules binding Wnt5a protein – biophysical, small-molecule microarray, 635/667 nm fluorescence, primary screen (AID 1142).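 Also: fluorescence read at 667 nm with signal to noise per printed feature.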 The settings on record: 635 nm fluorescence, higher = more signal.
Experiment [2] in a line: ATP-based viability of Huh7 replicon cells – cell-based, CellTiter-Glo luminescence, basal, 48 h, cytotoxicity control for HCV replication inhibitor project, primary screen (AID 1143).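 Also: Huh7 hepatoma cells carrying a hepatitis C replication reporter with no stimulus; test concentration not given here.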 As to conditions: higher = more signal, called active from +8 up or from −8 down. On the technique in general: In antiviral work, replicon cells carry a viral genome segment that copies itself.

A short description of experiment [3]: Pseudomonas biofilm growth suppression – PAO1 strain, BacTiter-Glo luminescence, LB-PBS, primary screen (AID 1144). The settings on record: P. aeruginosa PAO1 biofilm, 12 h, higher = more signal.
A short description of experiment [4]: basal CRE-LacZ reporter activity in PC12 – cell-based, unstimulated, primary screen (AID 1145). The settings on record: no forskolin, luminescence, 4.5 h, higher = more signal, called active from +8 up or from −8 down.
Experiment [5] in a line: forskolin-driven CRE-LacZ activity in PC12 – cell-based, CRE-LacZ reporter, forskolin-stimulated, primary screen (AID 1146).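 Also: PC12 cells with 6xCRE LacZ reporter stimulated by forskolin 10 µM; beta-galactosidase reporter signal reflecting CREB driven transcription.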 As to conditions: luminescence, 4.5 h, higher = more signal, called active from +8 up or from −8 down.
Experiment [6] has as its target Streptavidin (Streptomyces avidinii) (UniProt P22629). As to the kind of experiment: compounds binding control protein streptavidin – biophysical, small-molecule microarray, 635/667 nm fluorescence, artefact control for SMM compound annotation, primary screen (AID 1147).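 Also: signal reflects streptavidin binding to arrayed compounds as a control protein.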 As to conditions: higher = more signal.
Experiment [7] in a line: probe aInhba binding on compound microarray – biochemical, small-molecule microarray, 635/667 nm fluorescence, primary screen (AID 1148).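 Also: score merges 667nm spot fluorescence with signal-to-noise for antibody binding to printed compounds.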 The settings on record: higher = more signal.
The target of experiment [8] is Torsin-1A (Homo sapiens) (UniProt O14656). As to the kind of experiment: TOR1A wild-type binding on microarray – cell lysate, small-molecule microarray, lysate, 635/667 nm, primary screen (AID 1149). As to conditions: COS7 hTOR1A-WT lysate, 635 nm fluorescence, higher = more signal.
Torsin-1A (Homo sapiens), sequence (O14656 whole entry, looked up): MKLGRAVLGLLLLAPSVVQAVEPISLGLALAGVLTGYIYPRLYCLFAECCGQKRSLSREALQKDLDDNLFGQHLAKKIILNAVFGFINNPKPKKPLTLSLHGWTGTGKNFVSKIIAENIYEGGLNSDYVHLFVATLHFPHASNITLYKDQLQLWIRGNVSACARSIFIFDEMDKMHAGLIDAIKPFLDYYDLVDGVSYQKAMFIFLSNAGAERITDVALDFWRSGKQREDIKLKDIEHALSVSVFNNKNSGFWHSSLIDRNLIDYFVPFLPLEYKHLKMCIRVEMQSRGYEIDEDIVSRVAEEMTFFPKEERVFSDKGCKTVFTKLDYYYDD
Experiment [9] shares this target. Nature of the experiment: torsin A mutant lysate binding on microarrays – cell lysate, small-molecule microarray, COS7 lysate, 635/667 nm fluorescence, primary screen (AID 1150).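 Also: score pools 667 nm emission and signal to noise measuring lysate protein binding.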 The settings on record: COS7 hTOR1A mutant lysate, 635 nm fluorescence, higher = more signal.
For experiment [10], the system named is Sonic hedgehog protein (Shh). Nature of the experiment: Sonic hedgehog microarray binding compounds – biochemical, small-molecule microarray, 635/667 nm fluorescence, primary screen (AID 1151).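 Also: Shh protein binding to compounds spotted on small-molecule microarray slides; score combines spot fluorescence intensity with signal-to-noise across triplicate slides.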 The settings on record: 635 nm fluorescence, higher = more signal.
Experiment [11] is described as follows: optical density shifts of acrAB sulA E. coli – strain DRC41, OD650, 48 h, E. coli filamentation inducer project, primary screen (AID 1152).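 Also: E. coli MC1000 strain DRC41 lacking acrAB efflux pump and sulA.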 As to conditions: higher = more signal, called active from +8 up or from −8 down.
A short description of experiment [12]: probe aLefty1 binding on compound microarray – biochemical, small-molecule microarray, 635/667 nm fluorescence, primary screen (AID 1153).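 Also: score merges spot fluorescence with signal-to-noise ratio from the scanned slide images.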 The settings on record: higher = more signal.
Experiment [13] in a line: plasmodial surface anion channel blockers, osmotic lysis – cell-based, P. falciparum Indochina, OD700, 1 h, primary screen (AID 1154). As to conditions: P. falciparum Indochina infected RBC osmotic lysis, higher = more signal, called active from +8 up or from −8 down.
Experiment [14] in a line: plasmodial surface anion channel blockers, osmotic lysis – cell-based, P. falciparum Indochina, OD700, 2 h, primary screen (AID 1155).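 Also: lysis reports solute entry through the parasite surface anion channel PSAC.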 The settings on record: P. falciparum Indochina infected erythrocytes, higher = more signal, called active from +8 up or from −8 down.
A short description of experiment [15]: changes in parasitized red cell lysis, either direction – P. falciparum Indochina, OD700, 3 h, PSAC antagonist project, primary screen (AID 1156). The settings on record: P. falciparum-infected erythrocytes, osmotic lysis, higher = more signal, called active from +8 up or from −8 down.
Experiment [16] in a line: plasmodial surface anion channel blockers, osmotic lysis – cell-based, P. falciparum Indochina, OD700, 18 h, primary screen (AID 1157). As to conditions: P. falciparum Indochina infected erythrocytes, osmotic lysis OD700, 18 h; higher = more signal, called active from +8 up or from −8 down.
The nature of experiment [17]: S6 kinase pathway phospho-S6 level changes – cell-based, A549, cytoblot, luminescence, serum-stimulated, primary screen (AID 1158).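 Also: serum-stimulated A549 lung adenocarcinoma cells; signal is phosphorylated S6 detected by cytoblot immunostaining with HRP secondary.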 As to conditions: 5 h, higher = more signal.
Experiment [18] has as its target NADPH oxidase 2 (Homo sapiens) (UniProt P04839). Nature of the experiment: compounds shifting NOX2 Amplex Red fluorescence – cell-based, HEK293-NOX2, PMA-stimulated, NOX inhibitor project, primary screen (AID 1159). Also: test concentration not given here. As to conditions: 45 min, higher = more signal, called active from +8 up or from −8 down.
Experiment [19] concerns the target NADPH oxidase 4 (Homo sapiens) (UniProt Q9NPH5). Nature of the experiment: compounds shifting NOX4 Amplex Red fluorescence – cell-based, HEK293-NOX4, tetracycline-induced, NOX inhibitor project, primary screen (AID 1160). The settings on record: HEK293-NOX4, Amplex Red H2O2 fluorescence, 45 min; higher = more signal, called active from +8 up or from −8 down.
Experiment [20] concerns the target NADPH oxidase 5 (Homo sapiens) (UniProt Q96PH1). Nature of the experiment: compounds shifting NOX5 Amplex Red fluorescence – cell-based, HEK293-NOX5, NOX inhibitor project, primary screen (AID 1161). The settings on record: HEK293-NOX5, ionomycin, 45 min, higher = more signal.

Structures are written as SMILES. Active and inactive are the calls of the source. Unless noted, no rule for the calls is given here.

Streptavidin (Streptomyces avidinii), sequence (P22629 whole entry, looked up): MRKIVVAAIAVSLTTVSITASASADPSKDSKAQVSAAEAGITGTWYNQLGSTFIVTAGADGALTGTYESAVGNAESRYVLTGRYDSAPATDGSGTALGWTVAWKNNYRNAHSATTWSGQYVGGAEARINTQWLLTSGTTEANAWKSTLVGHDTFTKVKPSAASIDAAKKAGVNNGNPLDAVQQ
NADPH oxidase 2 (Homo sapiens), sequence (P04839 whole entry, looked up): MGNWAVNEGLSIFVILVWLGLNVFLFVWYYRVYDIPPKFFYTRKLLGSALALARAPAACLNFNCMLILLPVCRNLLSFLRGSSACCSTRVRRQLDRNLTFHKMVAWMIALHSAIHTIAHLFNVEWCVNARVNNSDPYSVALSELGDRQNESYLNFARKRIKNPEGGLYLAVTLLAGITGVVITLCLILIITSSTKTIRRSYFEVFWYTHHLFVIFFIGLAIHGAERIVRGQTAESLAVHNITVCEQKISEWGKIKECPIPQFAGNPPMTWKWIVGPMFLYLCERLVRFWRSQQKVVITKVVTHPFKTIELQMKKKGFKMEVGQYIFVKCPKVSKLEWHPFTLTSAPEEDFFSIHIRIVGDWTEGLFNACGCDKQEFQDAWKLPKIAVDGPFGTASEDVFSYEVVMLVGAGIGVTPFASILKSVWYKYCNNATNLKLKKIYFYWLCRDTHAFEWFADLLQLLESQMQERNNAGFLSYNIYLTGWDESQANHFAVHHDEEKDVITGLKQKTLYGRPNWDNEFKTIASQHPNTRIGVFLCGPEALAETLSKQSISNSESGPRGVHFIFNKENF
NADPH oxidase 5 (Homo sapiens), sequence (Q96PH1 whole entry, looked up): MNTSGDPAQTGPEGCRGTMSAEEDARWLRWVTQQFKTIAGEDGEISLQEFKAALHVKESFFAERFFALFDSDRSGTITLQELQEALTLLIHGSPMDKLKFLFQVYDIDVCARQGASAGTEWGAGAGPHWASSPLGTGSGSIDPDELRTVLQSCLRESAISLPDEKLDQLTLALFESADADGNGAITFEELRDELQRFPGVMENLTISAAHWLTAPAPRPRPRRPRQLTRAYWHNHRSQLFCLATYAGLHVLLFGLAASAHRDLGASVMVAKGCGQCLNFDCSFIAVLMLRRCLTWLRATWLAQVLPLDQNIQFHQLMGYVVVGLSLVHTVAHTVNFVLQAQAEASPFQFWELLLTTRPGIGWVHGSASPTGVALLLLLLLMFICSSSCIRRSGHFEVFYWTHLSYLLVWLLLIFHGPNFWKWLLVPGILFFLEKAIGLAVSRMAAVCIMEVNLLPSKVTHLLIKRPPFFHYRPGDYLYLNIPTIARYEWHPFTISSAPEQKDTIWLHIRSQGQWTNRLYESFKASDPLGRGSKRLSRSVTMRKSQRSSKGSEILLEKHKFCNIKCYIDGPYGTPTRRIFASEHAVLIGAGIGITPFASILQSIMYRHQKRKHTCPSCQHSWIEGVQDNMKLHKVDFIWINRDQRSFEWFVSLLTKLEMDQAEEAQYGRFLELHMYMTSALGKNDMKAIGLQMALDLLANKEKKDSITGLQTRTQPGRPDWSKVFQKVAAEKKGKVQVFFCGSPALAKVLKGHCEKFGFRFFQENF
NADPH oxidase 4 (Homo sapiens), sequence (Q9NPH5 whole entry, looked up): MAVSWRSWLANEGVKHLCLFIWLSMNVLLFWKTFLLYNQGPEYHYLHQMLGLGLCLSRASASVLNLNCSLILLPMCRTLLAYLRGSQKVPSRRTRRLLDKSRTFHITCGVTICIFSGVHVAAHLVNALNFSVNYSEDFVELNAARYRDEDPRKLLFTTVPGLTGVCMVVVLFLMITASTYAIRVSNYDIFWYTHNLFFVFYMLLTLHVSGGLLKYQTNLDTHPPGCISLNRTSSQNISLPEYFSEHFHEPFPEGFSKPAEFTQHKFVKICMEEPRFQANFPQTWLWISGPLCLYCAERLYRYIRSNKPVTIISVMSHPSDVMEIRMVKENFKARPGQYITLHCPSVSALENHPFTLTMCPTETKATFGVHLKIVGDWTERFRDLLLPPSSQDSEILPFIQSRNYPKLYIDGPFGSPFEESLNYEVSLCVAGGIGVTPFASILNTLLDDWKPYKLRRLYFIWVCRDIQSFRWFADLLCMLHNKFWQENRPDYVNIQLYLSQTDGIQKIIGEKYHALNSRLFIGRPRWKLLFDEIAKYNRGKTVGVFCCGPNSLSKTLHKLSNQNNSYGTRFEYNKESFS

Take `COC(=O)[C@@]1(Cc2ccc(F)cc2)[C@H]2c3cc(C(=O)N4CCCC4)n(Cc4ccccc4)c3C[C@H]2CN1C(=O)c1ccccc1`: the composite z-score is 0.379 in [1]; 1.38 in [6]; -0.0413 in [7]; 0.0257 in the experiment with Torsin-1A (Homo sapiens) [8]; 0.72 with Torsin-1A (Homo sapiens) [9]; -0.447 in experiment [10]. For the same molecule, the composite z-score in experiment [12] worked out at 0.216. Besides, the z-score was -3.69 (inactive) in experiment [2]; 0.195 (inactive) in experiment [3]; -0.368 (inactive) in [4]; 0.339 (inactive) in experiment [5]; -1.25 (inactive) in experiment [11]; 4.64 (inactive) in [13]. Moreover, the z-score in experiment [14] was 0.899 (inactive); in experiment [15] it was 2.65 (inactive); in experiment [16], 1.26 (inactive); in [17], 0.178; in experiment [18], -0.165 (inactive); in experiment [19] it was 0.648 (inactive). Besides, the z-score in [20] was -1.48.

`CC(C)N1C(=O)c2ccccc2[C@](C)(C(=O)O)[C@@H]1c1ccc(CO)cc1`: the composite z-score is -0.654 in [1]; -0.603 in experiment [6]; -0.148 in [7]; -1.03 with Torsin-1A (Homo sapiens) [8]; -0.792 with Torsin-1A (Homo sapiens) [9]; -1.02 in experiment [10]. This molecule came in with a composite z-score in [12] of 0.0451. For the same molecule, the z-score in experiment [2] is -0.328 (inactive); in [3] it was 0.00934 (inactive); in [4], -0.206 (inactive); in [5], 0.552 (inactive); in experiment [11], -0.308 (inactive); in experiment [13], 0.268 (inactive). Further, the z-score is -0.103 (inactive) in experiment [14]; 0.209 (inactive) in experiment [15]; 0.352 (inactive) in [16]; 0.256 in [17]; 0.229 (inactive) in experiment [18]; -0.166 (inactive) in experiment [19]. For the same molecule, the z-score in experiment [20] is -1.27.

With `O=C1C2C=CC(C(O)c3ccc(Br)cc3)N(Nc3ccccc3)C2C(=O)N1c1ccccc1` (stereo not given), the composite z-score was -0.0007 in experiment [1]; 1.47 in [6]; 0.147 in experiment [7]; -0.0004 in the experiment with Torsin-1A (Homo sapiens) [8]; -0.0172 with Torsin-1A (Homo sapiens) [9]; -0.146 in experiment [10]. This molecule also had a composite z-score in [12] of 0.305. For the same molecule, the z-score was 0.198 (inactive) in experiment [2]; -0.95 (inactive) in experiment [3]; 0.24 (inactive) in experiment [4]; 0.35 (inactive) in experiment [5]; -1.78 (inactive) in experiment [11]; 8.27 (active) in experiment [13]. Besides, the z-score in experiment [14] is 1.8 (inactive); in experiment [15], 0.244 (inactive); in experiment [16], 1.25 (inactive); in experiment [17], -0.554; in experiment [18], -1.82 (inactive); in experiment [19], -4.09 (inactive). The z-score in experiment [20] was -2.39.

For `CC1CC/C=C\[C@H]2OC34C=CCN(Cc5ccccc5)C(=O)[C@H]3N(CCO)C(=O)[C@@H]4C2C(=O)O1` (stereo not given in full), the composite z-score was 0.478 in experiment [1]; -0.492 in experiment [6]; -0.176 in experiment [7]; 2.37 with Torsin-1A (Homo sapiens) [8]; 2.58 in the experiment with Torsin-1A (Homo sapiens) [9]; -0.218 in experiment [10]. In experiment [12], this molecule yielded a composite z-score of -0.0867. For the same molecule, the z-score was -0.273 (inactive) in experiment [2]; 0.836 (inactive) in experiment [3]; -0.0778 (inactive) in [4]; 0.151 (inactive) in experiment [5]; 0.788 (inactive) in experiment [11]; 3.52 (inactive) in [13]. The z-score is -0.133 (inactive) in experiment [14]; 0.272 (inactive) in experiment [15]; -0.18 (inactive) in experiment [16]; -0.0144 in experiment [17]; 1.66 (inactive) in experiment [18]; 0.0441 (inactive) in experiment [19]. The z-score in experiment [20] was 2.24.

In the case of `C=C(CCCC)/C(=C/C[C@@H](OC(=O)c1ccncc1)c1ccccc1OCCO)c1cc(C(=O)OC)ccc1OC`, the composite z-score in experiment [1] was 0.106; in experiment [6] it was -0.36; in experiment [7], -0.0047; in the experiment with Torsin-1A (Homo sapiens) [8], 0.622; with Torsin-1A (Homo sapiens) [9], 1.1; in experiment [10], 1.4. In experiment [12], this molecule showed a composite z-score of 0.282. Further, the z-score in experiment [2] is -2.02 (inactive); in experiment [3] it was 0.0648 (inactive); in experiment [4], 15.6 (active); in experiment [5], 0.383 (inactive); in experiment [11] it was 0.504 (inactive); in [13], 28 (active). Also, the z-score in experiment [14] is 17.5 (active); in experiment [15], 3.94 (inactive); in experiment [16], 2.07 (inactive); in experiment [17] it was 0.761; in [18], 1.08 (inactive); in [19] it was -0.25 (inactive). In addition, in [20], the z-score was -1.62.

The record behind these values is PubChem BioAssay.
